# Reference: PubChem BioAssay AID1902 (Broad Institute, 2009)
# Out of some 3,200 compounds screened, about 2,900 (91%) were called active.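 How the source made its calls: active means EC50 no more than a set limit of log units above the highest dose; inactive means the rest.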 So high a share suggests a set chosen from earlier hits. The list shows a part of the results. Potency and affinity values are given separately.
# Test: SKKanGAS survival reduction under kanamycin, dose response, streptokinase promoter inhibitor project, SKKanGAS strain, luminescence, dose confirmation (AID 1902);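 further: lower survival reflects blocked streptokinase promoter driving kanamycin resistance gene; 0% = DMSO median and -100% = tetracycline positive control median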
# Settings: S. pyogenes SKKanGAS, BacTiterGlo, 6 h; at 15 µM (top of the series)
row,Compound,"activity change, negative = inhibition"
1,N#C/C(=C\c1ccc(/C=C(/C#N)c2nn(CCO)c(N)c2C#N)cc1)c1nn(CCO)c(N)c1C#N,-60.6% (active)
